Results on 24 compounds are retold here after article PMC4336329 (PLoS ONE, 2015).

In all, about 310,000 compounds went through this assay and about 14,000 (4.5%) showed an effect of 50% or more. Effects have a minus sign here. The sample holds strong results, similar compounds and a random draw of the others, so the mix is not that of the screen.
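Also: peak tail current of the secondary pulse compared with the same well before compound.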

The target of the experiment is human ether-à-go-go-related gene (hERG) potassium channel (human, UniProt Q12809). Put plainly: primary screen, population patch clamp on CHO cells stably expressing hERG; higher = less effect of the substance.
Sequence of human ether-à-go-go-related gene (hERG) potassium channel (Q12809 whole entry, looked up): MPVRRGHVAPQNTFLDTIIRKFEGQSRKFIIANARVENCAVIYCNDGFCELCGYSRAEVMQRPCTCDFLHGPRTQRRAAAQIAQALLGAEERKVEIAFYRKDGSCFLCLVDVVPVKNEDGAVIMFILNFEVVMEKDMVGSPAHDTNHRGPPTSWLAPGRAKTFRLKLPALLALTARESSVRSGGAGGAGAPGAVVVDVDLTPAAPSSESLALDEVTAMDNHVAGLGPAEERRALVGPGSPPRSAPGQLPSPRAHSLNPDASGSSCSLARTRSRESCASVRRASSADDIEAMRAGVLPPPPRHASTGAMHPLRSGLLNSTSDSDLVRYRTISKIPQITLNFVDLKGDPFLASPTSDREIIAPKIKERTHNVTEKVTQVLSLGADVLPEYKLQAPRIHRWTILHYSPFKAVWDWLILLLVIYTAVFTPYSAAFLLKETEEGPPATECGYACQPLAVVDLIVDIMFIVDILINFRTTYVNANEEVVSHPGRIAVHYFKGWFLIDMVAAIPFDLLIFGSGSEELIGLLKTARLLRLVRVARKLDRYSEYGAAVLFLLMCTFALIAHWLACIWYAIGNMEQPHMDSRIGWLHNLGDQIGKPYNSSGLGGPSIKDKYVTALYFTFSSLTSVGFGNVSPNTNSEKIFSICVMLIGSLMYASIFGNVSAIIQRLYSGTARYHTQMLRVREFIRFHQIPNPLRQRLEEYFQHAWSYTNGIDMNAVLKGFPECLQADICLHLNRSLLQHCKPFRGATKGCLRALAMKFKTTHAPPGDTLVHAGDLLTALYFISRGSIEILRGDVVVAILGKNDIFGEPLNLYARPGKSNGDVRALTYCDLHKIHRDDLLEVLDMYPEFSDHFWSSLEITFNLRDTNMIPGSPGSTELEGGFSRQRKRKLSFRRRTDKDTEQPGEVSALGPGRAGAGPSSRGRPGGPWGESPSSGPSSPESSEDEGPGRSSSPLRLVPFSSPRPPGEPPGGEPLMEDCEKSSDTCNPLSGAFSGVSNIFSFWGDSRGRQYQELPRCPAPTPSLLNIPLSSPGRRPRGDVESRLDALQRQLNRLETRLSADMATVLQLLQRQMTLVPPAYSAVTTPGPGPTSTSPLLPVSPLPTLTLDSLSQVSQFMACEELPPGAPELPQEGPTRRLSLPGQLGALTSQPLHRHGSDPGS
Regarding `Cc1ccc(C)c(S(=O)(=O)N2CCN(CC(=O)Nc3cc(C)on3)CC2)c1`, the “hERG current change (%, negative = inhibition) at 10uM” value was found to be -12.6%. With `O=C(c1ccc(S(=O)(=O)N2CCOCC2)cc1)N1CCN(c2ccccn2)CC1` the figure was 4.62%; with `N=c1c(S(=O)(=O)c2ccc(Cl)cc2)cc2c(=O)n3ccccc3nc2n1CCN1CCOCC1`, -46.4%. The result for `Br.O=C(CN1C2=NCCN2c2ccccc21)c1ccc(Br)s1` reads -64.5%; that for `O=C(CCc1nnc2ccc(NCc3ccco3)nn12)Nc1ccc(F)cc1F`, -4.76%; that for `O=C(O)c1ccc([N+](=O)[O-])c2c1C(=O)c1ccccc1C2=O`, 23.5%. With `Cc1cccc(N2CCN(C(=O)CSCc3c(C)noc3C)CC2)c1C` the figure was -14.9%; with `CCCC(=O)N1CCN(c2nc(CC(C)C)c3c(c2C#N)CCC3)CC1`, -53%. On to `CCc1c(C)nc2ncnn2c1Nc1ccc(C)cc1`, for which the “hERG current change (%, negative = inhibition) at 10uM” value came to -5.65%. The result for `O=C(NCCNC(=O)c1cccnc1)c1ccc(Br)cc1` reads 14.6%. In the case of `COc1cc(CN2CCN(C(c3ccccc3)c3ccccc3)CC2)cc(OC)c1OC.O=C(O)C(=O)O`, the “hERG current change (%, negative = inhibition) at 10uM” value was -17.2%. The result for `Cc1ccc2nc(/C(C#N)=C/c3ccc(O)c(O)c3)[nH]c2c1` reads 7.82%; that for `COc1cccc(C(=O)N2CCN(Cc3ccccc3[N+](=O)[O-])CC2)c1`, -14.5%; that for `COc1ccc(-c2cc(C)no2)cc1S(=O)(=O)N1CCCN(Cc2ccc(F)cc2)C1`, -16.9%. With `O=C(NCc1ccccc1CN1CCCC1)c1cc2cc(Cl)ccc2o1` the figure was -74.6%; with `O=c1cc(CN2CCN(Cc3ccccc3)CC2)c2cc(O)ccc2o1`, -68.2%. With `CCCCC1CC(/C(C)=N/NC(N)=O)OC1=O` (stereo not drawn) the figure was -6.35%; with `N=c1c(C(=O)NCCN2CCOCC2)cc2c(=O)n3ccccc3nc2n1CCc1ccccc1`, -72.5%.

As to `CN(CCO)c1cc(NCCCN2CCC(Cc3ccccc3)CC2)c2nonc2c1[N+](=O)[O-]`, the “hERG current change (%, negative = inhibition) at 10uM” value is -38%. Consider `COc1ccc(-c2csc3ncnc(NCCCO)c23)cc1`, for which the “hERG current change (%, negative = inhibition) at 10uM” value is on record as -13.3%. With `COC(=O)c1ccc(OCC2c3cc(OC)c(OC)cc3CCN2C(C)=O)cc1` (stereo not drawn) the figure was 8.8%. With `CC1CC(C)CN(C(=S)SCc2nc(N)nc(Nc3ccccc3)n2)C1` (stereo not drawn) the figure was -6.04%; with `O=C(NNC(=O)c1cccs1)c1ccc(Br)o1`, 15.8%; with `c1ccc(SCCOCCN2CCc3ccccc3C2)cc1`, -75.3%.
